The whole screen tested about 1,200 compounds, of which about 10 (0.8%) were called active. About 4% were inconclusive and are not listed. The list comes from a sample in which actives are over-represented; it also holds similar structures and randomly drawn compounds. Values without a mark were called inactive. The call rests on the fitted dose curve; in most records, active means well fitted inhibition curve with a large enough effect; inconclusive means small, poorly fitted or top-dose-only effect; inactive means no such curve, though single readings can be large or run the other way.
Experiment: qHTS Assay to Find Inhibitors of Chronic Active B-Cell Receptor Signaling: Hit Validation in OCI-Ly3 Assay
Conditions: OCI-Ly3 IkB-luciferase reporter, Chroma-Glo luminescence, 4 h; series mostly up to 46.1 µM; activity change, negative = inhibition: at the top concentration
From the text: Diffuse large B-cell lymphoma (DLBCL) is the most common category of non-Hodgkin lymphoma, with ~20,000 new cases per year in the United States. DLBCL should be regarded as a collection of different neoplasms. Microarray gene expression analysis has defined two principal types of DLBCL, named for their similarity to normal B cell stages or activation states: a germinal center B-cell (GCB) type, and an activated B-cell (ABC) type. In ABC-DLBCL, a constitutive high-level activity of the NF-kappaB family of transcription factors has been observed (1) and NF-kappaB target genes are more highly expressed in ABC primary tumors than in GCB tumors. Functional studies have shown a constitutive high-level activity of the IkappaB (inhibitor of kappa-B) kinase (IKK) complex. […] Further analysis of DLBCL primary tumors for NF-kappaB target gene expression imply that although CARD11 is required for constitutive IKK activity in all ABC-DLBCL lines, mutations in CARD11 may be the root cause of IKK activation only in lines or tumors with such mutations. In other words, CARD11 mutations may explain NF-kappaB activation in only 10% of ABC-DLBCL cases. […] This process has been termed 'chronic active BCR signaling' (CABS). The goal of this screen is to find small-molecule inhibitors of the CABS pathway found in ABC-DLBCL lines using a cell-based assay that measures IkappaBalpa stability, which has already been extensively validated in the OCI-Ly3 line (PubChem AID:445; REF: 4). […] Hits from the primary screen were tested in this selectivity secondary assay. NIH Molecular Libraries Probe Production Network [MLPCN] NIH Chemical Genomics Center [NCGC] MLPCN Grant: R03 DA031086 PI Name: Dr. R. Eric Davis
Cells were seeded in 1536-well plates at 5000 cells/3ul in IMDM medium containing 0.5% FBS, w/o phenol red, L-glutamine, 25 mM HEPES, 3 mg/ml sodium bicarbonate. After centrifugation for 1 min. at 1000 rpm, 23 nl of compounds or DMSO were delivered to each well using a pin tool. Then 1ul 80ng/ml doxycycline was dispensed into white solid 1536-well plates and the plates were incubated at 37C/5% C02 in a cell incubator for 4 hrs. Then 4 ul Chroma-Glo luminescent substrate mix (Promega) was added to each well. The plate was incubated at R.T. for 10-15 min. The plates were measured on a ViewLux plate reader for green luminescence (540/20 nm filter) and red luminescence (618/8 nm filter). The green and red luminescent signals were corrected for red and green luminescence filter overlap using previously determined filter calibration constants (determined using the procedure outlined in the Promega Technical Manual). The %Activity was determined from the ratio of corrected green/red luminescent values. Green luminescent and ratio %Activity was determined by normalizing to the difference in signal between basal cells (0% Activity) and cells incubated with 10 uM of the proteasome inhibitor MG-132 (100% Activity). Red luminescent %Activity was normalized to the difference between red luminesence in basal cells (0%Activity) and zero luminescence (-100% Activity). Concentration-response curves were fitted to the signals arising from the green luminescence (I-kappa-B-alpha-luciferase fusion; IkB-luc) and the red luminescence (unfused luciferase; luc) as well as the calculated ratio. The concentration-effect curves were then classified based on curve quality (r2), response magnitude and degree of measured activity. Compounds were then categorized based on their concentration-response curves for all three datasets (Ikb-luc, luc and ratio).
On the % scale 0 is the no-effect control and ±100 the full control effect; potency means the concentration at half of the fitted maximal effect.

Compared with `Cc1cccc(OCCN2C(=O)C(=O)c3cc(C)ccc32)c1`, `Cc1cccc(NC(=O)c2ccc(C(=O)Nc3cccc(C)c3)nc2)c1` is higher in “activity change, negative = inhibition” value: -1.66% for the first, -0.935% for the second.

Going from `Cc1onc(-c2ccccc2)c1-c1nc2cc(Cl)ccc2c(=O)o1` to `COc1ccc(-c2noc(CSc3nc(N)c(-c4ccccc4)c(=O)[nH]3)n2)cc1`, the “activity change, negative = inhibition” value rises from -14.1% to -0.936%.

Compared with `CSc1nc(SCC(=O)NCc2ccco2)c2c3c(sc2n1)COC(C)(C)C3`, `CCc1ccc(CCC(=O)Nc2sc3c(c2C#N)CCCC3)o1` is higher in “activity change, negative = inhibition” value: -2.6% for the first, -1.9% for the second.

`Cc1nnc(C)n1/N=C/c1cc2ccccc2nc1Cl` and `CN(C)c1ccc(-c2nn3c(-c4ccccc4Cl)nnc3s2)cc1` are the same in “activity change, negative = inhibition” value: -2.19% for the first, -2.19% for the second.

Going from `Cc1cc(=O)c(C(=O)Nc2cccc(N3CCCC3=O)c2)nn1-c1ccccc1Cl` to `COC(=O)c1cccc(-n2sc3ccccc3c2=O)c1`, the “activity change, negative = inhibition” value falls from -0.879% to -6.16%.

Compared with `COc1ccc(C2=NC(C)(C)Cc3cc(OC)c(OC)cc32)cc1OC`, `COc1cc(Cc2nccc3cc(OC)c(OC)cc23)c(NC(C)=O)cc1OC` is lower in “activity change, negative = inhibition” value: 0.417% for the first, -0.252% for the second.

First: CCCCC[C@H](O)/C=C/[C@@H]1[C@@H](C/C=C\CCCC(=O)O)[C@@H](O)C[C@H]1O
Second: O=C(O)CCCN1C(=O)/C(=C\c2ccccc2OCc2ccccc2)SC1=S
The “activity change, negative = inhibition” value of the first is higher: -0.871% for the first, -3.44% for the second.

First: c1ccc(-c2cc(-c3nnc4n3N=C(c3ccc5ccccc5c3)CS4)[nH]n2)cc1
Second: COc1ccc2c(c1)sc1nc(-c3ccccc3)cn12
The “activity change, negative = inhibition” value of the first is lower: -4.31% for the first, 16.8% for the second.

Going from `O=C(c1ccc(Cl)cc1)c1cc([N+](=O)[O-])ccc1N1CCOCC1` to `COC(=O)Nc1nc(-c2ccccc2)c(C(=O)c2ccc(Cl)cc2)s1`, the “activity change, negative = inhibition” value rises from -4.74% to -1.03%.

Going from `O=C(O)c1ccc(CSc2nnc(-c3ccco3)o2)cc1` to `Cc1ccc(NC(=O)c2ccco2)c([N+](=O)[O-])c1`, the “activity change, negative = inhibition” value rises from -0.305% to 0.0255%.

Going from `CC(Oc1ccc(Br)cc1)c1nc2c3ccccc3nc(=S)n2[nH]1` (stereo not drawn) to `COc1ccc(CCNC(=O)Cn2c(=O)cnc3ccccc32)cc1`, the “activity change, negative = inhibition” value falls from 349% to -0.695%.

Compared with `CCOc1ccccc1/C=N/Nc1nc2c(N)ncnc2n1[C@H]1O[C@@H](CO)[C@H](O)[C@@H]1O`, `COc1ccccc1NC(=O)Cn1nnc(C(=O)NCc2cccs2)c1N` is lower in “activity change, negative = inhibition” value: 0.035% for the first, -0.743% for the second.

First: CCCNS(=O)(=O)c1cccc(C(=O)OCc2cc(=O)oc3cc(OC)ccc23)c1
Second: CCOC(=O)COc1cccc2c(=O)n(CC(=O)NCc3ccc(F)cc3)ccc12
The “activity change, negative = inhibition” value of the first is lower: -16.4% for the first, -1.96% for the second.

Going from `Cc1ccc(NS(=O)(=O)c2cc(-c3n[nH]c(=O)c4ccccc34)ccc2C)cc1` to `CC1=Nc2ccccc2/C1=C\c1sc(Nc2ccc(C)cc2)nc1O`, the “activity change, negative = inhibition” value falls from -3.87% to -20.5%.

Compared with `COc1ccc(-c2c(C)nn3c(N)c(C#N)cnc23)cc1OC`, `COc1ccc(CCNc2oc(-c3ccc(OC)c(OC)c3)nc2P(=O)(OC)OC)cc1OC` is lower in “activity change, negative = inhibition” value: 0.123% for the first, 0.113% for the second.

Compared with `COc1cccc(-c2nnc(Nc3nc4c(F)cccc4s3)o2)c1`, `COc1cccc(Nc2sc(C(=O)c3ccc(Cl)cc3)c(N)c2C(=O)NCc2ccc(C)cc2)c1` is lower in “activity change, negative = inhibition” value: 37.5% for the first, -1.56% for the second.

First: CCOc1c(OC)cccc1C1CC(=O)Nc2cc(OC)c(OC)cc21 (stereo not drawn)
Second: C#CCOc1ccc(C2C3=C(COC3=O)Nc3cc4c(cc32)OCO4)cc1OC (stereo not drawn)
The “activity change, negative = inhibition” value of the first is higher: -0.312% for the first, -3.1% for the second.

Going from `COc1cc2c(c(OC)c1OC)-c1ccc(OC)c(=O)cc1[C@@H](N(C)CC#CCO)CC2` to `COc1cc(/C=C\C(=O)OCn2nnc3ccccc3c2=O)cc(OC)c1OC`, the “activity change, negative = inhibition” value falls from -1.53% to -4.34%.

First: Cc1cccc(N(C)S(=O)(=O)c2ccc(-c3cnc(C4CC4)o3)cc2)c1
Second: Cc1cccc(C)c1NS(=O)(=O)c1ccc(-c2cnc(C3CC3)o2)cc1
The “activity change, negative = inhibition” value of the first is lower: -6.59% for the first, -5.58% for the second.

Going from `CC(=O)N1c2ccc(C)cc2C(c2ccccc2)CC1C` (stereo not drawn) to `NNC(=O)c1[nH]c2ccccc2c1-c1ccccc1`, the “activity change, negative = inhibition” value falls from -2.03% to -4.38%.

First: Cc1noc(C)c1CSc1nc2[nH]ncc2c(=O)n1-c1ccccc1
Second: CC(C)N1C(=O)/C(=C\c2nc3ccccc3c(=O)[nH]2)c2ccccc21
The “activity change, negative = inhibition” value of the first is higher: -5.84% for the first, -26.8% for the second.

First: Nc1ccc(C(=O)n2c3ccccc3c3ccccc32)cc1
Second: O=c1cc(-c2cccc(F)c2)[nH]c2ccccc12
The “activity change, negative = inhibition” value of the first is lower: -4.18% for the first, -3.48% for the second.

Compared with `COc1cc(OC)c(OC)cc1/C=C1\CCC/C(=C\c2cc(OC)c(OC)cc2OC)C1=O`, `COc1ccc(/C=C/C(=O)c2cc(F)ccc2OC(=O)c2ccc(OC)c(OC)c2)cc1OC` is higher in “activity change, negative = inhibition” value: -10.7% for the first, -5.26% for the second.

Going from `COc1ccccc1-n1cnc2cc(NCc3cccs3)ccc21` to `CCOc1c(Br)cc(CNc2ccc3c(c2)OCCO3)cc1OC`, the “activity change, negative = inhibition” value falls from 40.4% to -4.18%.

Compared with `CN(CC(=O)O/N=C(\N)c1ccccn1)S(=O)(=O)c1cc(Cl)ccc1Cl`, `O=C(CSc1cccc[n+]1[O-])c1cc(Cl)ccc1Cl` is lower in “activity change, negative = inhibition” value: -0.248% for the first, -6.48% for the second.

First: Cc1ccc(/C=N/NC(=O)c2n[nH]c3c2CCCC3)cc1
Second: Cc1ccc(NC(=S)N/N=C/c2c(Cl)cccc2Cl)c(C)c1
The “activity change, negative = inhibition” value of the first is higher: -1.46% for the first, -4.26% for the second.

Going from `Cc1cc(C)c(C#N)c(SCc2c(F)cccc2[N+](=O)[O-])n1` to `O=[N+]([O-])c1cccnc1SCc1c(F)cccc1Cl`, the “activity change, negative = inhibition” value rises from -2.3% to -1.19%.

Going from `O=C1OCC2=C1C(c1ccc(F)cc1)c1cc3c(cc1N2)OCO3` (stereo not drawn) to `COc1cc(C(=O)Nc2nc(C)c(Cc3ccc4c(c3)OCO4)s2)cc(OC)c1OC`, the “activity change, negative = inhibition” value falls from -4.57% to -6.45%.

Going from `COc1cc(C(=O)N2CCN(c3cc(Cl)ccc3Cl)CC2)cc(OC)c1OC` to `COc1cc(C2Nc3ccccc3C(=O)N2c2ccc(Cl)cc2)c(Cl)cc1OCC(=O)O` (stereo not drawn), the “activity change, negative = inhibition” value rises from -4.65% to 0.262%.

First: CC1=CC(C)(C)N2C(=O)C(=O)c3cc(OC(=O)c4ccco4)cc1c32
Second: COC(=O)C1C(O)=C(C=Nc2ccccc2)C(=O)CC1(C)C (stereo not drawn)
The “activity change, negative = inhibition” value of the first is lower: -12.4% for the first, 0.611% for the second.

Going from `CCOc1cc(/C=C2\CN(C)C/C(=C\c3ccc(O)c(OCC)c3)C2=O)ccc1O` to `CCOC(=O)c1c(C)sc2c1N(C(C)=O)c1cc(Cl)ccc1S2`, the “activity change, negative = inhibition” value rises from -16.9% to -1.47%.

Compared with `Cc1nnc2sc(-c3csc4c3CCCC4)nn12`, `Cc1c(C(=O)OCC(C)C)[nH]c2c1C(=O)CC(c1cccs1)C2` (stereo not drawn) is higher in “activity change, negative = inhibition” value: -0.641% for the first, -0.184% for the second.

Going from `CCCSc1nc(C)c(C(C)=O)cc1C#N` to `Cc1cc2nc(/C=C/c3cccnc3)[nH]c2cc1C`, the “activity change, negative = inhibition” value falls from -0.455% to -2.38%.

In the case of `Clc1cncc(Cl)c1N/N=C/c1ccncc1`, the “activity change, negative = inhibition” value is reported as -4.45%.

In the case of `COc1ccc(C(=O)/C=C/c2ccc(OC)c(Cn3nnc4ccccc43)c2)cc1`, the Potency is reported as 16.4 µM (active).

— PubChem BioAssay AID651567 (National Center for Advancing Translational Sciences (NCATS), 2012)
